Sampled rows, rich in hits. Any-hit rate of the full collection: about 4%.
Anthrax LF prot: anthrax lethal factor protease inhibition; multiplex microsphere protease cleavage assay, LF; AID 588501; inhibition, % at 10 µM; P15917; actives 0.12% (n = 360,000)
BoNT A protease: BoNT A light chain protease inhibition; actives 0.17% (n = 360,000); inhibition, % at 10 µM; multiplex microsphere protease substrate cleavage, flow cytometry
BoNT-F LC inh: inhibitors of Botulinum neurotoxin F light chain protease | AID 588497 | inhibition, % at 10 µM | actives 0.22% (n = 360,000) | Multiplex microsphere protease cleavage assay, flow cytometry; in the data active = inhibition above about 35%, passing the limit was not always enough; inconclusive = no clear call, values can overlap the other calls
Autofluor counter: counter-screen for toxin protease inhibitors: compound fluorescence | compound autofluorescence counterscreen, microsphere flow cytometry; active compounds read high | fluorescence intensity (concentration not given with the values) | actives 3.1% (n = 360,000); in the data active = fluorescence intensity above about 16000; inconclusive = no clear call, values can overlap the other calls
VHR inh abs: DUSP3 (human) phosphatase inhibition. recombinant VHR phosphatase, pNPP absorbance. actives 0.52% (n = 290,000). inhibition, % at 13.3 µM; in the data active = inhibition above about 50%
Target sequence (P51452 whole entry, looked up): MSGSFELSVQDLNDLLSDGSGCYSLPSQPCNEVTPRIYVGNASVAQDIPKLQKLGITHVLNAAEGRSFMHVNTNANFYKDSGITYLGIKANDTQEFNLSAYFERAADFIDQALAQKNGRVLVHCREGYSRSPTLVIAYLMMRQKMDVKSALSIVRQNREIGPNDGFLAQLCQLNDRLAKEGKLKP
MazF activator: MazEF (E. coli) toxin RNase activation; P0AE70; FAM/BHQ RNA-DNA oligo cleavage fluorescence, 5 h; activation, % at 20 µM; actives 0.32% (n = 350,000); AID 504720; in the data active = activation above about 50%
Target sequence (P0AE70 whole entry, looked up): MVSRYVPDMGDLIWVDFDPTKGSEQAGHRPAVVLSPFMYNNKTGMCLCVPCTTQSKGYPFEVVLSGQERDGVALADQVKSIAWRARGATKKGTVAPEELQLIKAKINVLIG
Hits are given with their value; 0 = inactive; ? = inconclusive; - = no result given; + = active, no number. Cut-off read from the data, not from the text of the source, unless noted: active = inhibition above about 30%; inconclusive = no clear call, values can overlap the other calls; inactive = below that.

SMILES	Anthrax LF prot	BoNT A protease	BoNT-F LC inh	Autofluor counter	VHR inh abs	MazF activator
CCN(CC)S(=O)(=O)c1cccc(C(=O)NCCc2ccccc2)c1	0	0	0	16952	-	0
O=C(c1ccco1)N1CCCC(c2nc3c(nnn3Cc3cccc(Cl)c3)c(=O)[nH]2)C1 (stereo not given)	0	0	0	0	0	0
CCC1(C)Cc2c(sc3nn[nH]c(=O)c23)CO1 (stereo not given)	0	0	0	16707	0	0
O=S(=O)(c1ccc(OC(F)(F)F)cc1)N1CCC(O)(c2cccc(C(F)(F)F)c2)CC1	0	0	0	0	0	0
CC(=O)Nc1ccc(S(=O)(=O)NCC(=O)NCCc2ccc(S(N)(=O)=O)cc2)cc1	0	0	0	0	0	0
O=S1(=O)N=C(Nc2ccc(S(=O)(=O)N3CCCCC3)cc2)c2ccccc21	0	0	0	0	53	0
CCOc1ccc(/C(O)=C2/C(=O)C(=O)N(CCOCCO)C2c2ccccn2)cc1 (stereo not given)	0	0	0	22618	0	0
S=C(Nc1ccc(Cl)cc1)c1sc(N2CCCCC2)nc1N1CCOCC1	0	0	0	0	0	0
CCOc1ccc(N(CC(=O)N2CCCCC2)S(=O)(=O)c2ccc(Cl)cc2)cc1	0	0	0	0	0	0
Cc1ccc(C(=O)CSc2nc3ccccc3c(=O)[nH]2)cc1C	0	0	0	0	0	0
COC(=O)c1ccccc1NC(=O)Oc1ccc(C(C)C)cc1	0	0	0	24059	0	0
COc1cc(Cl)c(C)cc1NC(=O)c1ccc2c(SCC(=O)O)c3c(nc2c1)CCCC3	0	0	0	0	0	0
Cc1ccc(-c2cnc(C3CC3)o2)cc1S(=O)(=O)Nc1ccccc1	0	0	0	0	0	0
O=C(Nc1ccc(C(F)(F)F)cc1)c1cccn(Cc2ccc3c(c2)OC(F)(F)O3)c1=O	0	0	0	0	0	0
O=C(O)c1ccc(NC(=O)c2ccc3c(c2)C(=O)N(c2ccccc2)C3=O)cc1	0	0	37.8	0	0	0
Cc1sccc1C1C(C#N)=C(N)SC(N)=C1C#N	-	-	-	-	0	-
CCN(CC)c1nc2ccccc2nc1C(C#N)C(=O)NCCCOC (stereo not given)	0	0	0	0	0	0
OC(CCCN1CCC(O)(c2ccc(Cl)cc2)CC1)c1ccc(F)cc1 (stereo not given)	0	0	0	0	0	0
COCCSc1ccccc1C(=O)N1CCCC1	0	0	0	0	0	0
O=C(Cc1c(F)cccc1Cl)NNC(=O)c1ccco1	0	0	0	0	-	0
Cn1c(Sc2ccc(C(F)(F)F)cc2[N+](=O)[O-])nnc1-c1ccccc1	0	0	0	18706	0	0
COc1cc(C)c(S(=O)(=O)Nc2ccc(CC(=O)O)cc2)cc1C	0	0	0	25248	0	0
Cc1ccc(S(=O)(=O)Cc2ccc(C(=O)N3CCc4ccccc4C3)o2)cc1	0	0	0	0	54.5	0
C=C(C)CSc1nc2sc3c(c2c(=O)n1C1CCCCC1)CCN(C)C3	0	33	0	0	0	0
CCCCCCNC(=O)C(C#N)c1nc2ccccc2nc1N1CCCC1 (stereo not given)	0	0	0	0	0	370.0
SMILES	Anthrax LF prot	BoNT A protease	BoNT-F LC inh	Autofluor counter	VHR inh abs	MazF activator
CCOc1ccc(C(=O)NC2CCN(S(=O)(=O)c3ccccc3)CC2)cc1	0	0	38	0	0	0
COc1ccc(S(=O)(=O)N2CCc3ccccc3C2)cc1	0	0	0	0	51	0
COc1ccc(CC(=O)N/N=C/c2cccs2)cc1OC	0	0	49	0	0	0
Nc1nonc1-c1noc(CCCOc2ccc(Cl)cc2Cl)n1	0	?	0	22747	0	0
Cc1cc(S(=O)(=O)Nc2cccnc2)c(C)s1	0	0	0	0	0	0
CCN(CC)S(=O)(=O)c1cccc(-c2nnc(SCC(=O)NC3CCCCCC3)n2N)c1	0	0	0	22076	0	0
COc1cccc(OC)c1OCCCCc1c(C)n[nH]c1C	0	0	0	0	0	0
Cc1cc(C(=O)N2CCN(Cc3ccc4c(c3)OCO4)CC2)cs1	0	0	0	25075	0	0
CCOC(=O)c1c(-c2ccc(C)o2)csc1NC(=S)NC(=O)N(C)C	0	0	0	18614	0	0
CCC(Oc1cc(Cl)ccc1Cl)C(=O)NNC(=O)CCC(=O)O (stereo not given)	0	0	0	0	0	0
COc1ccc(OC)c(NC(=O)c2cc3c(cc2Cl)N2CCCCCC2=NS3(=O)=O)c1	0	0	0	0	-	0
Cn1cccc1/C=C1\C(=O)NC(=O)N(Cc2ccccc2)C1=O	0	0	0	0	0	0
COc1ccc(NC(=O)c2cc(S(=O)(=O)N3CCOCC3)ccc2C)cc1S(=O)(=O)N1CCCCC1	0	0	0	0	-	0
CCOc1ccccc1NC(=O)[C@@H](NC(=O)c1ccccc1F)C(C)C	0	0	0	0	0	0
c1ccc2c(c1)OCC(c1nn3c(Cn4nnc5ccccc54)nnc3s1)O2 (stereo not given)	0	?	0	16268	0	0
OCCNC(=S)Nc1ccc2c(c1)OCCO2	30.0	0	?	0	0	0
O=C1CCCC2=C1C(c1cccs1)Nc1ccc3ncccc3c12 (stereo not given)	0	?	0	23605	0	0
CN1CCN(c2ccc(NC(=S)NC(=O)c3cccc4c(Br)cccc34)cc2)CC1	0	0	0	0	0	0
COc1ccc(S(=O)(=O)Nc2ccc3c(c2)OCO3)cc1OC	0	?	0	18331	0	0
Cc1ncoc1C(=O)Nc1cccc(Cl)c1	0	0	0	16565	0	0
O=C(CCc1ccc(S(=O)(=O)NCc2ccccc2)cc1)NCc1cccnc1	0	0	0	0	0	0
CCOC(=O)CSc1cc(C)nc(NC(C)=O)n1	0	?	0	19697	0	0
Cc1ccsc1/C=N/NC(=O)c1nnn(-c2nonc2N)c1C	0	0	0	0	56	0
CCOc1ccc(/C=N/NC(=O)CN2CCCCC2)cc1OCC	0	0	?	0	54	0
COC(=O)c1ccc(C(C(=O)NC2CCCCC2)N(Cc2ccc(F)cc2)C(=O)Cc2cccs2)cc1 (stereo not given)	0	0	0	0	0	0
SMILES	Anthrax LF prot	BoNT A protease	BoNT-F LC inh	Autofluor counter	VHR inh abs	MazF activator
COCCCn1c(-c2ccc(OC)cc2)nc2nc3ccccc3nc21	-	-	-	-	0	-
CCCNC(=O)COC(=O)c1ccc(OCC(=O)Nc2ccccc2OC)c(OC)c1	0	0	0	0	0	0
O=c1/c(=C/c2ccco2)sc2n1CN(c1ccccc1)CN=2	0	0	0	0	0	0
O=C(NCCc1ccccn1)C1CC(=O)N(Cc2ccccc2Cl)C1 (stereo not given)	0	?	0	19830	0	0
COc1cc(OC)cc(-c2sc3ccc(OC)cc3c2-c2ccc(O)cc2)c1	0	0	0	0	-	0
COc1cccc(-c2noc(C3CCCN(C(=O)Cc4ccccc4)C3)n2)c1 (stereo not given)	0	0	0	20892	0	0
Cc1ccccc1C(=O)NC(=S)N(C)C1CCCCC1	0	0	0	0	0	0
CCOc1cccc(C2NCc3ccccc3-n3cccc32)c1O (stereo not given)	0	0	0	0	0	0

Source: PubChem BioAssay
